The whole screen tested about 5,500 compounds, of which about 2,000 (36%) were called active. Not shown: some 18% with an inconclusive outcome. No stated cut-off is given here; in the data, active means normalized growth mostly below about 0.91 (no sharp cut-off); inconclusive means no clear call, values can overlap the other calls; inactive means mostly above about 0.92. The list shows a part of the results.
Experiment: chemical genetic growth profiling, strain panel (AID 1159580);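 further: tested at 20 µM; growth read once vehicle control cultures reached saturation at 30 °C; 1 = growth at the plate median or of vehicle wells; lower values mean less growth of the strain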
Conditions: growth OD

Measured: normalized growth

CCCCN1CCCCC1C(=O)Nc1c(C)cccc1C (configuration not stated)
inactive: S. cerevisiae deletion strains, locus YJR075W, strain HOC1, active compounds read low 1 | S. cerevisiae deletion strains, locus YKL009W, strain mrt4, active compounds read low 1.01 | S. cerevisiae deletion strains, locus YKL068W, active compounds read low 0.991 | S. cerevisiae deletion strains, locus YKL085W, strain MDH1 (second series), active compounds read low 1 | S. cerevisiae deletion strains, locus YKL085W, strain MDH1, active compounds read low 1 | S. cerevisiae deletion strains, locus YKL160W, strain elf1, active compounds read low 0.992 | S. cerevisiae deletion strains, locus YKL190W, strain CNB1, active compounds read low 1.01 | S. cerevisiae deletion strains, locus YKR001C, strain vps1, active compounds read low 1.01 | S. cerevisiae deletion strains, locus YKR026C, strain gcn3, active compounds read low 0.997 | S. cerevisiae deletion strains, locus YKR091W, strain srl3, active compounds read low 0.982 | S. cerevisiae deletion strains, locus YLL001W, strain dnm1, active compounds read low 0.991 | S. cerevisiae deletion strains, locus YLL026W, active compounds read low 0.998 | S. cerevisiae deletion strains, locus YLL041C, strain sdh2, active compounds read low 0.991 | S. cerevisiae deletion strains, locus YLR027C, strain aat2, active compounds read low 0.991 | S. cerevisiae deletion strains, locus YLR039C, strain RIC1, active compounds read low 1.01 | S. cerevisiae deletion strains, locus YLR058C, strain SHM2, active compounds read low 1.01 | S. cerevisiae deletion strains, locus YLR102C, strain apc9, active compounds read low 0.994 | S. cerevisiae deletion strains, locus YLR113W, strain HOG1, active compounds read low 0.991 | S. cerevisiae deletion strains, locus YLR221C, strain rsa3, active compounds read low 0.996 | S. cerevisiae deletion strains, locus YLR258W, strain gsy2, active compounds read low 0.992 | S. cerevisiae deletion strains, locus YLR262C, strain YPT6 (second series), active compounds read low 0.998 | S. cerevisiae deletion strains, locus YLR262C, strain YPT6, active compounds read low 1.06 | S. cerevisiae deletion strains, locus YLR268W, strain sec22, active compounds read low 0.943 | S. cerevisiae deletion strains, locus YLR320W, strain mms22, active compounds read low 1.01 | S. cerevisiae deletion strains, locus YLR330W, strain CHS5, active compounds read low 1.01 | S. cerevisiae deletion strains, locus YLR342W, strain FKS1 (second series), active compounds read low 1.03 | S. cerevisiae deletion strains, locus YLR342W, strain FKS1, active compounds read low 0.973 | S. cerevisiae deletion strains, locus YLR357W, strain rsc2, active compounds read low 0.982 | S. cerevisiae deletion strains, locus YLR370C, strain arc18, active compounds read low 0.998 | S. cerevisiae deletion strains, locus YLR371W, strain rom2, active compounds read low 0.99 | S. cerevisiae deletion strains, locus YLR384C, strain iki3, active compounds read low 0.997 | S. cerevisiae deletion strains, locus YLR418C, strain cdc73, active compounds read low 0.993 | S. cerevisiae deletion strains, locus YML016C, strain PPZ1, active compounds read low 1.02 | S. cerevisiae deletion strains, locus YML032C, strain rad52, active compounds read low 0.982 | S. cerevisiae deletion strains, locus YML120C, strain ndi1, active compounds read low 0.973 | S. cerevisiae deletion strains, locus YML124C, strain tub3, active compounds read low 0.993 | S. cerevisiae deletion strains, locus YMR058W, strain fet3, active compounds read low 0.979 | S. cerevisiae deletion strains, locus YMR078C, strain ctf18, active compounds read low 0.99 | S. cerevisiae deletion strains, locus YMR125W, strain sto1, active compounds read low 0.982 | S. cerevisiae deletion strains, locus YMR129W, active compounds read low 0.992 | S. cerevisiae deletion strains, locus YMR205C, strain PFK2, active compounds read low 1.01 | S. cerevisiae deletion strains, locus YMR223W, strain ubp8, active compounds read low 1.01 | S. cerevisiae deletion strains, locus YMR231W, strain pep5, active compounds read low 0.996 | S. cerevisiae deletion strains, locus YMR263W, strain SAP30, active compounds read low 1.01 | S. cerevisiae deletion strains, locus YMR307W, strain GAS1, active compounds read low 1.05 | S. cerevisiae deletion strains, locus YNL067W, strain RPL9B, active compounds read low 1.01 | S. cerevisiae deletion strains, locus YNL071W, strain lat1, active compounds read low 0.984 | S. cerevisiae deletion strains, locus YNL128W, strain TEP1, active compounds read low 1.02 | S. cerevisiae deletion strains, locus YNL153C, strain GIM3, active compounds read low 1.01 | S. cerevisiae deletion strains, locus YNL183C, strain NPR1, active compounds read low 0.948 | S. cerevisiae deletion strains, locus YNL209W, strain ssb2, active compounds read low 0.976 | S. cerevisiae deletion strains, locus YNL233W, strain BNI4, active compounds read low 1 | S. cerevisiae deletion strains, locus YNL248C, strain rpa49, active compounds read low 0.959 | S. cerevisiae deletion strains, locus YNL250W, strain rad50, active compounds read low 1 | S. cerevisiae deletion strains, locus YNL271C, strain bni1, active compounds read low 0.985 | S. cerevisiae deletion strains, locus YNL298W, strain CLA4, active compounds read low 1 | S. cerevisiae deletion strains, locus YNL307C, strain MCK1, active compounds read low 0.993 | S. cerevisiae deletion strains, locus YNL322C, strain KRE1 (second series), active compounds read low 0.986 | S. cerevisiae deletion strains, locus YNL322C, strain KRE1, active compounds read low 1.01 | S. cerevisiae deletion strains, locus YNR049C, strain mso1, active compounds read low 0.993 | S. cerevisiae deletion strains, locus YNR052C, strain pop2, active compounds read low 0.99 | S. cerevisiae deletion strains, locus YOL006C, strain TOP1, active compounds read low 1.02 | S. cerevisiae deletion strains, locus YOL012C, strain htz1 0.897 | S. cerevisiae deletion strains, locus YOL147C, strain pex11, active compounds read low 0.987 | S. cerevisiae deletion strains, locus YOR001W, strain rrp6, active compounds read low 0.991 | S. cerevisiae deletion strains, locus YOR061W, strain CKA2, active compounds read low 1.02 | S. cerevisiae deletion strains, locus YOR069W, strain VPS5, active compounds read low 1.01 | S. cerevisiae deletion strains, locus YOR070C, strain gyp1, active compounds read low 0.996 | S. cerevisiae deletion strains, locus YOR080W, strain dia2, active compounds read low 0.979 | S. cerevisiae deletion strains, locus YOR083W, strain WHI5, active compounds read low 1 | S. cerevisiae deletion strains, locus YOR106W, strain vam3, active compounds read low 0.969 | S. cerevisiae deletion strains, locus YOR136W, strain idh2, active compounds read low 0.993 | S. cerevisiae deletion strains, locus YOR144C, strain elg1, active compounds read low 0.993 | S. cerevisiae deletion strains, locus YOR184W, strain ser1, active compounds read low 0.986 | S. cerevisiae deletion strains, locus YOR231W, strain MKK1, active compounds read low 0.974 | S. cerevisiae deletion strains, locus YOR265W, strain rbl2, active compounds read low 0.987 | S. cerevisiae deletion strains, locus YOR270C, strain vph1, active compounds read low 0.985 | S. cerevisiae deletion strains, locus YOR290C, strain snf2, active compounds read low 0.977 | S. cerevisiae deletion strains, locus YOR316C, strain cot1, active compounds read low 0.989 | S. cerevisiae deletion strains, locus YPL051W, strain arl3, active compounds read low 0.998 | S. cerevisiae deletion strains, locus YPL055C, strain LGE1, active compounds read low 1.03 | S. cerevisiae deletion strains, locus YPL078C, strain atp4, active compounds read low 0.978 | S. cerevisiae deletion strains, locus YPL106C, strain sse1, active compounds read low 0.962 | S. cerevisiae deletion strains, locus YPL240C, strain hsp82, active compounds read low 0.982 | S. cerevisiae deletion strains, locus YPL241C, strain CIN2, active compounds read low 1.01 | S. cerevisiae deletion strains, locus YPL256C, strain CLN2, active compounds read low 0.958 | S. cerevisiae deletion strains, locus YPR119W, strain clb2, active compounds read low 0.987 | S. cerevisiae deletion strains, locus YPR141C, strain kar3, active compounds read low 0.985 | S. cerevisiae deletion strains, locus YPR163C, strain tif3, active compounds read low 0.992 | S. cerevisiae deletion strains, locus YPR167C, strain met16, active compounds read low 0.991 | S. cerevisiae deletion strains, strain wtn01, active compounds read low 0.98 | S. cerevisiae strains, strain wild type, active compounds read low 1.02

Reference: PubChem BioAssay AID1159580 (chemical genetic matrix, 2015)
